Test results from PubChem BioAssay (NCATS).
Records with an inconclusive call do not appear. A number with no mark means an inactive call. Active and inactive are the calls of the source. The call rests on the fitted dose curve; in most records, active means well fitted activation curve with a large enough effect; inconclusive means small, poorly fitted or top-dose-only effect; inactive means no such curve, though single readings can be large or run the other way.

Molecular target: Cellular tumor antigen p53 (Homo sapiens) (UniProt P04637)
Assay: Primary qHTS for small molecule compounds that upregulate eGFP-tagged delta133p53alpha (in N-terminal) cells. (AID 2060322); further: nearly all actives have a fitted effect of over 75% in size;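 on activation: series mostly up to about 56 µM; 0% = DMSO vehicle and 100% = reference activator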
Details: NCI-H358 eGFP-delta133p53alpha fluorescence, 24 h; activation: hits give high values
Procedure, shortened: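 NCI-H358 cells pre-induced 24 h with 10 ng/ml doxycycline to express N-terminal eGFP-delta133p53alpha, then dosed 24 h at 37C without doxycycline; fixed, Hoechst-stained, GFP intensity by laser scanning cytometry, normalized to DMSO (0%) and 57.5 uM 5-azacytidine (100%).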
Potency means the concentration at half of the fitted maximal effect.

Sequence of Cellular tumor antigen p53 (Homo sapiens) (P04637 whole entry, looked up): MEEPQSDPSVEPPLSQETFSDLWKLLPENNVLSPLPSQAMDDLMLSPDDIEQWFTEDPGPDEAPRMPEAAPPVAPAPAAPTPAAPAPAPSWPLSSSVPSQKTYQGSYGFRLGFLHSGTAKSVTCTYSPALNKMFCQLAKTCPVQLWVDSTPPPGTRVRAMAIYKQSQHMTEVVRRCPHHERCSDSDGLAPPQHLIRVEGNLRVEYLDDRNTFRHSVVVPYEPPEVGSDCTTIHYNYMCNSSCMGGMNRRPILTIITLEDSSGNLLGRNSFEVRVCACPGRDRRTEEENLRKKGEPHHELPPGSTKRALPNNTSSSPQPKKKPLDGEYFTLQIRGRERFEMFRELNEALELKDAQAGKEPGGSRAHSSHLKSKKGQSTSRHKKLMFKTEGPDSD

Structure (SMILES) | activation [%] | Potency
CCOc1ccccc1C(N)=O | -11.9 | 
C[C@H](NC(=O)/C(C#N)=C/c1ccc(O)c(O)c1)c1ccccc1 | -11.2 | 
CCCCCCCCCCCCCCCC(=O)O | -13.4 | 
CN(C)[C@@H]1C(=O)C(C(N)=O)=C(O)[C@@]2(O)C(=O)C3=C(O)c4c(O)cccc4C[C@H]3C[C@@H]12 |  | 17.4 µM (active)
CCCCCCCCCCCCCCC[C@H](O)[C@@H](N)CO | 18.4 | 
CC(=O)NCc1c(I)c(NC(C)=O)c(I)c(C(=O)O)c1I | 16.4 | 
NS(=O)(=O)c1ccc(NC(=O)CCC(=O)O)cc1 | 14.1 | 
O=C(/C=C/c1ccccc1)OC[C@H]1O[C@@H](OC(=O)c2cc(O)c(O)c(O)c2)[C@H](O)[C@@H](O)[C@@H]1O | -19.1 | 
NS(=O)(=O)c1cc2c(cc1C(F)(F)F)NC(Cc1ccccc1)NS2(=O)=O (stereo not drawn) | -6.69 | 
Cc1cc(-n2nc3ccc(Cl)cc3n2)c(O)c(C(C)(C)C)c1 | 19.8 | 
CN(C)CCN(Cc1ccccc1)c1ccccn1 | 24.3 | 
CNC[C@@H](O)[C@@H](O)[C@H](O)[C@H](O)CO | 4.39 | 
Cc1c(C(N)=O)cc([N+](=O)[O-])cc1[N+](=O)[O-] | -8.37 | 
CN1CCCN(C(=O)c2cccc(-c3ccc(C=C4C(=O)Nc5ccc(Cl)cc54)o3)c2)CC1 | 19.8 | 
CCCCCCCCNC(C)C(O)c1ccc(SC(C)C)cc1 (stereo not drawn) |  | 21.9 µM (active)
CCCCCCOc1ccccc1C(N)=O | 8.47 | 
O=C(O)c1ccccn1 | 17.6 | 

Structure (SMILES) | activation [%] | Potency
CNCc1ccccc1 | 6.21 | 
CC(=O)N[C@@H]1[C@H](O[C@@H]2c3ccc(c(Cl)c3)Oc3cc4cc(c3O[C@H]3O[C@H](CO)[C@@H](O)[C@H](O)[C@H]3NC(=O)CCCCCCCC(C)C)Oc3ccc(cc3Cl)C[C@H]3NC(=O)[C@H](N)c5ccc(O)c(c5)Oc5cc(O)cc(c5)[C@H](NC3=O)C(=O)N[C@H]4C(=O)N[C@H]3C(=O)N[C@@H]2C(=O)N[C@@H](C(=O)O)c2cc(O)cc(O[C@H]4O[C@H](CO)[C@@H](O)[C@H](O)[C@H]4O)c2-c2cc3ccc2O)O[C@H](CO)[C@@H](O)[C@@H]1O | 25.3 | 
CCOC(=O)C(=O)CCCCCCl | -5.02 | 
CCOC(=O)/C=C(C)/C=C/C=C(C)/C=C/c1c(C)cc(OC)c(C)c1C | 9.6 | 
O=C(CCOCCOCCOCCOCCC(=O)Nc1c(I)cc(I)c(C(=O)O)c1I)Nc1c(I)cc(I)c(C(=O)O)c1I | -9.21 | 
OCCOCCN1CCN(C(c2ccccc2)c2ccc(Cl)cc2)CC1 (stereo not drawn) | 8.47 | 
Nc1nc2ccc(Cl)cc2c2nc(-c3ccco3)nn12 |  | 1.69 µM (active)
CCCCCOC(=O)Nc1nc(=O)n([C@@H]2O[C@H](C)[C@@H](O)C2O)cc1F (stereo partly drawn) | -14.6 | 
CCC(=O)O[C@H]1[C@H](O[C@@H]2[C@@H](C)[C@H](O[C@H]3C[C@@](C)(OC)[C@@H](O)[C@H](C)O3)[C@@H](C)C(=O)O[C@H](CC)[C@@](C)(O)[C@H](O)[C@@H](C)C(=O)[C@H](C)C[C@@]2(C)O)O[C@H](C)C[C@@H]1N(C)C | 0.837 | 
CC(=O)NC(=O)c1ccccc1O | 1.69 | 
O=P(O)(O)OCC(O)CO (stereo not drawn) | -9.21 | 
NC(=O)Cc1cccc(C(=O)c2ccccc2)c1N | 9.6 | 
C=C1[C@H](n2cnc3c(=O)[nH]c(N)nc32)C[C@H](O)[C@H]1CO | -20.5 | 
CCN[C@@H]1C[C@H](N)[C@@H](OC2OC(CN)=CCC2N)[C@H](O)[C@H]1O[C@H]1OC[C@](C)(O)[C@H](NC)[C@H]1O (stereo partly drawn) | 1.67 | 
COc1ccc(C=CC(=O)Nc2ccccc2C(=O)O)cc1OC | 5.12 | 
CN[C@H](CC(C)C)C(=O)N[C@H]1C(=O)N[C@@H](CC(N)=O)C(=O)N[C@@H]2C(=O)N[C@H]3C(=O)N[C@H](C(=O)N[C@H](C(=O)O)c4cc(O)cc(O)c4-c4cc3ccc4O)[C@H](O)c3ccc(c(Cl)c3)Oc3cc2cc(c3O[C@@H]2O[C@H](CO)[C@@H](O)[C@H](O)[C@@H]2O[C@H]2C[C@](C)(N)[C@H](O)[C@H](C)O2)Oc2ccc(cc2Cl)[C@H]1O | 4.73 | 
